Data on 37 compounds can be found in PubChem BioAssay (EPA / NIEHS).

Each structure is given as a SMILES string. “And” between values parts separate entries of the source, which are not always exact repeats. Equal values may be shown once. Where a structure was tested more than once in an assay, its records may differ in their call. The source made the active and inactive calls. How the source made its calls: active means hit-call score of the fitted dose curve at least 0.9, where 1 is the maximum; inactive means score below 0.9.

This assay can be described thus: APR_HepG2_MicrotubuleCSK_72hr: Apredica 72-hour HepG2 Assay for Microtubule CSK Stabilty (AID 2282919). Particulars: HepG2 microtubule cytoskeleton, high-content imaging, actives raise or lower the signal. The method, then:
APR_HepG2_72hr is a cell-based, multiplexed-readout assay that uses HepG2, a human liver cell line, with measurements taken at 72 hours after chemical dosing in a 384-well plate.APR_HepG2_MicrotubuleCSK_72hr is one of 10 assay component(s) measured or calculated from the APR_HepG2_72hr assay. It is designed to make measurements of protein conformation, a form of conformation reporter, as detected with fluorescence intensity signals by HCS Fluorescent Imaging technology.Data from the assay component APR_HepG2_MicrotubuleCSK_72hr was analyzed into 1 assay endpoint. This assay endpoint, APR_HepG2_MicrotubuleCSK_72hr, was analyzed with bidirectional fitting relative to DMSO as the negative control and baseline of activity. Using a type of conformation reporter, measures of protein for gain or loss-of-signal activity can be used to understand the signaling at the cellular-level. Furthermore, this assay endpoint can be referred to as a primary readout, because this assay has produced multiple assay endpoints where this one serves a signaling function. To generalize the intended target to other relatable targets, this assay endpoint is annotated to the cell morphology intended target family, where the subfamily is cell conformation.
Cells were treated with dimethyl sulfoxide (DMSO) as a solvent control at a final concentration of 0.5% v/v or with compounds in DMSO with a resulting final DMSO concentration of 0.5% v/v. Compound treatment was done at concentrations of 0.39, 0.78, 1.56, 3.12, 6.24, 12.5, 25, 50, 100, and 200 uM in duplicate on each plate. Cells were treated with compounds for 1, 24, or 72 hr. Carbonyl […] m-chloro-phenylhydrazone (CCCP) and taxol were used as positive controls for mitochondrial function and cytoskeletal stability, respectively; DMSO served as the negative control for this experiment. Cells were fixed by the direct addition of 50 uL formaldehyde in Hank's Balanced Salt Solution (HBSS) to a final concentration of 3.7%. After incubation in the fixation medium for 30 min at room temperature (293-298 K), cells were rinsed twice with HBSS and treated with cell permeabilization buffer (16 uL of 0.5% Triton X-100) for 10 min at room temperature (293-298 K) before labeling. For mitochondrial membrane potential and mitochondrial measurements, pre-fixed cells were incubated with 50 uL of MitoTracker Red CMXRos (Invitrogen) at a concentration of 250 nM for 30 min before fixation. In the remaining cases, post-fixed cells were labeled by incubation with a multiplexed mixture of primary antibodies in HBSS for 60 min at room temperature (293-298 K) to detect immunoreactivity of c-Jun (1:500), phospho-histone H3 (1:100), phospho-histone H2A.x (1:200), p53 (1:400), alpha-tubulin (1:200) and Hoechst 33342 (2 ug/mL). Cells were labeled for multiplexed imaging on two separate plates: a) Hoechst 33342, MitoTracker Red, phospho-histone H3, and alpha-tubulin, and b) Hoechst 33342, phospho-histone H2A.x, and c-Jun. A final rinse with HBSS (50 uL) was performed before analysis. The primary and secondary antibodies for the proteins were phospho-histone H3 (rabbit anti-phospho-histone H3 and FITC-donkey anti-rabbit IgG), phospho-histone H2A.x (mouse anti-phospho-histone H2A.x and FITC-donkey anti-mouse IgG), c-Jun (rabbit anti-phospho-c-Jun and Cy3-donkey anti-rabbit IgG), p53 (sheep anti-p53 and Cy5-donkey anti-sheep IgG), alpha-tubulin (mouse anti-alpha-tubulin and Cy5-donkey anti-mouse IgG). These antibodies are available as the CellCiphr HepG2 assay kit (Millipore).Digital images of each well were captured using a Cellomics ArrayScan VTI (Thermo Scientific Cellomics) (0.8 NA objective, 0.63x optical coupler, and XF-93 filter set) at 20x magnification. The images were acquired using the autofocus feature of the ArrayScan instrument, which entails the following steps. First, the camera focuses on channel 1 (Hoechst 33342), where nuclei are identified. Second, a Z offset of 1 um is used for capturing mitochondria (MitoTracker Red). […]
As for `Oc1cc(Cl)ccc1Oc1ccc(Cl)cc1Cl`, the compound was classed as inactive; the AC50 – broadly, the concentration at which the activity in the assay is half-maximal – is 98.6 µM (active) and 71.5 µM (active). For the compound `CCCN(CCC)c1c([N+](=O)[O-])cc(C(F)(F)F)cc1[N+](=O)[O-]`, the compound was classed as inactive. On the same count and under the same terms, as for `N#Cc1c(Cl)c(Cl)c(Cl)c(C#N)c1Cl`, the entry is “inactive”; as for `CCC(C)(NC(=O)c1cc(Cl)c(C)c(Cl)c1)C(=O)CCl` (stereo not given), “inactive”. Turning to `COP(=S)(OC)Oc1ccc([N+](=O)[O-])cc1`, the compound was classed as inactive.

Consider `CN1CSC(=S)N(C)C1`, for which the AC50 is 66.4 µM (active). As for `CC1(c2ccc(Oc3ccccc3)cc2)OC(=O)N(Nc2ccccc2)C1=O` (stereo not given), the call was inactive. Same read-out and setting: the value for `CNC(=O)/C=C(\C)OP(=O)(OC)OC` was “inactive”; that for `COc1nn(CSP(=S)(OC)OC)c(=O)s1` was “inactive”; that for `O=C(O)CCCOc1ccc(Cl)cc1Cl` was “inactive”. Same read-out and setting: the value for `Cc1cc(C)nc(NC(=O)NS(=O)(=O)c2ccccc2C(=O)OC2COC2)n1` was “inactive”; that for `O=C(O)C(F)(F)C(F)(F)C(F)(F)C(F)(F)C(F)(F)C(F)(F)C(F)(F)F` was “inactive”; that for `COP(=O)(OC)OC=C(Cl)Cl` was “inactive”. The same measure, in the same setting: the value for `COc1cc(OC)nc(NC(=O)NS(=O)(=O)c2cc(NC=O)ccc2C(=O)N(C)C)n1` was “inactive”. With `Oc1ccc(Cl)cc1Cc1ccccc1`, the call was inactive; the concentration at half-maximal activity (AC50) was 111 µM (active) and 62.5 µM (active). For the compound `O=S(=O)(O)C(F)(F)C(F)(F)C(F)(F)C(F)(F)C(F)(F)C(F)(F)C(F)(F)C(F)(F)F`, the half-maximal activity concentration (AC50) is 111 µM (active) and the result was inactive. On to `COC(=O)c1ccccc1S(=O)(=O)NC(=O)Nc1nc(C)nc(OC)n1`, for which the outcome was inactive.

For the compound `O=C1c2ccccc2C(=O)N1SC(Cl)(Cl)Cl`, the call was inactive. On to `CC[C@H](C)[C@H]1O[C@]2(C=C[C@@H]1C)C[C@@H]1C[C@@H](C/C=C(\C)[C@@H](O[C@H]3C[C@H](OC)[C@@H](O[C@H]4C[C@H](OC)[C@@H](O)[C@H](C)O4)[C@H](C)O3)[C@@H](C)/C=C/C=C3\CO[C@@H]4[C@H](O)C(C)=C[C@@H](C(=O)O1)[C@]34O)O2` (tested in a mixture with another compound), for which the outcome was inactive. As to `CC(C)(C)C(O)/C(=C\c1ccc(Cl)cc1Cl)n1cncn1` (stereo not given), the AC50 is 175 µM (active). In the case of `CNC(=O)Oc1ccccc1OC(C)C`, the compound was classed as inactive.

`CCc1ccc(C(=O)NN(C(=O)c2cc(C)cc(C)c2)C(C)(C)C)cc1`: the AC50 was 51.7 µM (active). `CC(C)OC(=O)Nc1cccc(Cl)c1`: the call was inactive. On the same count and under the same terms, the value for `O=[N+]([O-])c1c(Cl)c(Cl)c(Cl)c(Cl)c1Cl` was “inactive”; that for `CCC(C)(C)C(=O)OC1=C(c2ccc(Cl)cc2Cl)C(=O)OC12CCCCC2` was “inactive”; that for `COC(=O)c1ccccc1S(=O)(=O)NC(=O)N(C)c1nc(C)nc(OC)n1` was “inactive”.

As for `[2H]C1([2H])[n+]2ccccc2-c2cccc[n+]2C1([2H])[2H]`, the concentration at half-maximal activity (AC50) was 143 µM (active). Still for that read-out and setting: the value for `Clc1ccccc1-c1nnc(-c2ccccc2Cl)nn1` was 12.8 µM (active).

Consider `OCCOc1ccccc1`, for which the compound was called inactive.

Turning to `CCOCN(C(=O)CCl)c1c(C)cccc1CC`, the AC50 is 13.9 µM (active). For `CNC(=O)CSP(=S)(OC)OC`, the compound was classed as inactive. Same read-out and setting: as for `CNC(=O)Oc1cccc(N=CN(C)C)c1`, the entry is “inactive”. Consider `CC(C)(C)C(O)C(Oc1ccc(Cl)cc1)n1cncn1` (stereo not given), for which the compound was called inactive. The same measure, in the same setting: the value for `COP(=S)(OC)Oc1ccc(SC)c(C)c1` was “inactive”. Turning to `C#CCN1C(=O)COc2cc(F)c(N3C(=O)C4=C(CCCC4)C3=O)cc21`, the result was inactive. On the same count and under the same terms, the value for `N#CN` was “inactive”; that for `ClC1C(Cl)C(Cl)C(Cl)C(Cl)C1Cl` (stereo not given) was “inactive”.
